From PubChem BioAssay
Mdm2 MdmX PPI = human Mdm2/MdmX binding inhibition; O15151+Q00987; SaOS-2 split-luciferase Mdm2/MdmX complementation, luminescence; inhibition, % at 8 µM; hit rate 3% among 330,000; AID 485346;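 active = inhibition of at least 50% at 8 µM in the primary screen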
Target sequence (O15151 whole entry, looked up): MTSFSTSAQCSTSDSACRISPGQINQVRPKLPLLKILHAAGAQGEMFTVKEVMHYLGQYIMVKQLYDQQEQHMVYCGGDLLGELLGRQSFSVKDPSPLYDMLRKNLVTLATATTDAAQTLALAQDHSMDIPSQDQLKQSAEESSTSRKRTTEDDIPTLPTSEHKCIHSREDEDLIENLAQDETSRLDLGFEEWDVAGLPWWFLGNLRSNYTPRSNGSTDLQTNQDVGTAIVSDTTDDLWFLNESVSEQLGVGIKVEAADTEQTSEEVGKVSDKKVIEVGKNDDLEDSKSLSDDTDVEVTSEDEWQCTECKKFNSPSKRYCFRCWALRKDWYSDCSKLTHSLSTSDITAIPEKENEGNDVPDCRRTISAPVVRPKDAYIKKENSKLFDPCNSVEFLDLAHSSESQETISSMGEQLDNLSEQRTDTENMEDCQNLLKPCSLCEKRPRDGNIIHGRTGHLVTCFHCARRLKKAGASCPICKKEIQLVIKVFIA
Target sequence (Q00987 whole entry, looked up): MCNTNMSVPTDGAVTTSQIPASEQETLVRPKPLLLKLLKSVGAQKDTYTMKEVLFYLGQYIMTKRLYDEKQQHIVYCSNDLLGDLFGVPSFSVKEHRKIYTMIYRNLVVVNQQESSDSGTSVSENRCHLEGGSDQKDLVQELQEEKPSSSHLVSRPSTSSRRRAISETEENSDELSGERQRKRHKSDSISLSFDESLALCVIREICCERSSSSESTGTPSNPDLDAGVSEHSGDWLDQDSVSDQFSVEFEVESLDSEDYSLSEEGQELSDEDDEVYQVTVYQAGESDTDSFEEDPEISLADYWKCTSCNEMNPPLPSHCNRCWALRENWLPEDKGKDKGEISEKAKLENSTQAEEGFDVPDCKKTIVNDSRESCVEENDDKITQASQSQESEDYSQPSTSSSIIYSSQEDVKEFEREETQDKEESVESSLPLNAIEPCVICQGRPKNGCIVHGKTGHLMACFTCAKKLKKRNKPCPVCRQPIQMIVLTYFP
Gli-Sufu block = Gli-Sufu pathway antagonism; Sufu-KO-LIGHT fibroblasts, Gli luciferase reporter luminescence; inhibition, % at 5 µM; hit rate 0.74% among 340,000; AID 588413;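 active = inhibition above about 55%, limit read from the data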;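 also: 0% = DMSO-treated cells and 100% = wells with medium but no cells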
Jurkat NFkB inh = inhibitors of the PMA/ionomycin-induced NF-kB reporter in Jurkat cells; PMA/ionomycin-induced NF-kB luciferase reporter, luminescence; AID 435003; hit rate 0.53% among 330,000; inhibition, % at 4 µM; in the data active = inhibition above about 50%
697 NFkB inh = inhibitors of the PMA/ionomycin-induced NF-kB reporter in 697 B cells; 697 B-cell NF-kB luciferase reporter, 16 h; inhibition, % at 4 µM; hit rate 0.33% among 330,000; AID 435022; in the data active = inhibition above about 35%
Beta cell apopt = beta cell apoptosis inhibition. INS-1E cytokine-induced death, ATP luminescence, 48 h; percent of positive-control rescue, neutral wells zero. hit rate 0.8% among 300,000. protection from apoptosis, % (no concentration beside the values);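 active = Every replicate reaches about 75%, or at least half do and their mean reaches it too, limit read from the data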;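 also: 0% = cytokine-treated negative control wells and 100% = positive control rescue; higher means more ATP so stronger rescue from cytokine killing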
697 NFkB conf = inhibitors of the PMA/ionomycin-induced NF-kB reporter in 697 B cells, retest. AID 449746. 697 B-cell NF-kB luciferase, 16 h. hit rate 35% among 2,000. inhibition, % at 4 µM. shares compounds with 697 NFkB inh; in the data active = inhibition mostly above about 28%, no sharp cut-off; inactive = mostly below about 22%
Active calls of the source: *; nt = no result shown. In the library only some 4% were active in any assay of this set; here they are far more common.

SMILES | Mdm2 MdmX PPI | Gli-Sufu block | Jurkat NFkB inh | 697 NFkB inh | Beta cell apopt | 697 NFkB conf
Cn1c(/C=N/NC(=O)c2ccccc2Br)nc2ccccc21 | 16 | 15 | 5 | 16 | -1 | nt
COc1ccc(NS(=O)(=O)c2cc(NC(=O)c3cc(=O)c4ccccc4o3)ccc2OC)cc1 | 6 | -4 | 7 | 38* | 5 | 33*
Nc1ccc2nc(-c3ccccc3)sc2c1 | -31 | -112 | -113 | -344 | 18 | -179
CC(=O)Nc1cccc(NC(=O)CSc2ccc(-c3ccccn3)nn2)c1 | 21 | -9 | 21 | 9 | 1 | nt
C#CCSc1nc2sc3c(c2c(=O)n1C)CCC3 | -32 | -2 | -5 | -4 | 0 | nt
NS(=O)(=O)c1ccc(CCNC(=O)COC(=O)c2nc(Cl)ccc2Cl)cc1 | -5 | -9 | 6 | 9 | 1 | nt
COc1cc2c3nnc(-c4ccccc4)c-3cn(Cc3ccc(F)cc3)c2cc1OC | 46 | 24 | 7 | -35 | -27 | nt
Cc1ccc(C(=O)N/N=C/c2nc3ccccc3n2C)cc1 | 12 | -14 | -15 | 39* | 11 | 20
O=C(NCCCN1CCOCC1)C(=O)N/N=C/c1cccc2ccccc12 | 9 | 4 | -7 | 40* | 0 | 38*
COc1cc(C2NC(=O)NC(C)=C2C(=O)OC(C)(C)C)ccc1OCC(=O)O (configuration not stated) | -4 | 4 | 1 | 40* | -6 | 10
CCn1c(=O)cc(SCC(=O)N2CCN(C)CC2)c2ccccc21 | 37 | 26 | -4 | 42* | 1 | 34*
CCn1c(=O)cc(SCC(=O)N2CCN(Cc3ccc4c(c3)OCO4)CC2)c2ccccc21 | 42 | 16 | 9 | 30 | -3 | nt
CC(=O)c1sc(NC(=O)C2CCCN2S(=O)(=O)c2ccccc2F)nc1C (configuration not stated) | 14 | -2 | 15 | -12 | nt | nt
Nc1cccc2c1C(=O)N(c1ccccc1)C2=O | 3 | -14 | 0 | -1 | nt | nt
COc1cc(C(=O)O)ccc1OCC(=O)N1CCOCC1 | 16 | 1 | 1 | 40* | 1 | -7
O=C(Nc1ccncc1)Nc1cccc(Cl)c1 | 16 | -6 | -17 | -18 | 4 | nt
Cc1ccc(-c2csc(Nc3ccc(C(=O)O)cc3)[n+]2Cc2ccccc2)cc1 | 18 | -12 | 5 | -34 | 9 | nt
CCn1c(=O)cc(SCC(=O)N2CCCCC2)c2ccccc21 | 42 | 32 | 24 | 58* | -11 | 42*
CCOc1ccc(-c2cc(C(=O)NCCCn3ccnc3)c3ccccc3n2)cc1 | 8 | -2 | -6 | -1 | 8 | nt
CC(C)c1ccc(S(=O)(=O)N2CCN(C(C)C(=O)Nc3ccccc3-c3ccccc3)CC2)cc1 (configuration not stated) | 23 | 24 | 15 | 35* | 19 | 15
CCCOc1ccccc1/C=N/NC(=O)C1CC1 | 15 | 3 | 17 | 13 | 2 | nt
N#CC1=C2Sc3ccccc3N2CCCC1=O | -6 | -1 | -11 | -40 | 2 | nt
COc1ccc(NC(=O)c2cc(S(=O)(=O)N3CCOCC3)ccc2C)cc1S(=O)(=O)N1CCCCC1 | nt | 4 | nt | nt | nt | nt
Cc1nn(Cc2ccc([N+](=O)[O-])cc2)c(=O)n1-c1ccccc1 | -2 | -4 | -2 | 7 | -7 | nt
COc1ccc(Nc2nc(-c3ccc(OC)cc3)cs2)cc1 | -48 | -77 | -65 | -124 | nt | nt
SMILES | Mdm2 MdmX PPI | Gli-Sufu block | Jurkat NFkB inh | 697 NFkB inh | Beta cell apopt | 697 NFkB conf
Cc1noc(C)c1NC(=O)N(C)C[C@H]1Oc2ccc(NC(=O)c3ccncc3)cc2C(=O)N([C@H](C)CO)C[C@@H]1C | 7 | 11 | 1 | 10 | nt | nt
CCNc1ccc(C(=O)OCC)cc1NC(=O)c1cccc(S(=O)(=O)N(C)c2ccccc2)c1 | 18 | 16 | 1 | 3 | -7 | nt
CC1CCCC(NC(=O)CCNC(=O)c2ccccc2Cl)C1C (configuration not stated) | 10 | 1 | -6 | 19 | 5 | nt
CCc1ccc(/C=C2\SC(=S)N(CCC(=O)NC3=NCCS3)C2=O)cc1 | 11 | nt | 23 | 71* | -6 | 38*
Cc1nc([N+](=O)[O-])c(Sc2nc3ccc([N+](=O)[O-])cc3[nH]2)n1Cc1ccccc1 | 27 | -1 | 5 | 36* | -4 | 30*
Cc1nnc2ccc(-c3cccc(NS(=O)(=O)c4cc(F)ccc4F)c3)nn12 | 49 | 14 | -12 | 38* | 5 | -1
Cc1c(CC(=O)NCCC(=O)O)c(=O)oc2cc3oc4c(c3cc12)CCCC4 | 3 | 7 | 16 | 17 | 7 | nt
O=S(=O)(Nc1ccc(-c2ccc3nncn3n2)cc1)c1cc(F)ccc1F | 6 | -5 | 2 | -18 | -2 | nt
COc1cccc(-n2nnc3c(=O)n(CC(=O)Nc4ccc(C)cc4)cnc32)c1 | 29 | 4 | 20 | 14 | -1 | nt
O=C(O)C1CCN(C(=O)COc2ccc3c4c(c(=O)oc3c2)CCCC4)CC1 | 20 | -1 | 1 | 38* | -1 | 13
Cc1ccc(CSCCNC(=O)c2ccc(C)cc2)cc1 | 21 | -3 | -3 | -7 | -3 | nt
O=[N+]([O-])c1ccccc1CNC1CCCc2ccccc21 (configuration not stated) | 29 | -15 | 2 | 1 | -7 | nt
O=C(CCCN1C(=O)S/C(=C\C=C\c2ccccc2)C1=O)Nc1ccc(C(=O)O)cc1 | 17 | -22 | -8 | 48* | -8 | 53*
Cc1ccc(S(=O)(=O)Nc2ccc3c(c2)CC(=O)N([C@H](C)CO)C[C@@H](C)[C@H](CN(C)S(=O)(=O)c2ccccc2)O3)cc1 | -15 | -3 | -2 | 2 | 5 | nt
COc1cccc(NC(=O)N2CCC(C(=O)Nc3ccc(C)cc3C)CC2)c1 | -19 | 6 | 2 | 35* | -2 | 13
O=C(NCCC1CCCCN1S(=O)(=O)c1ccc(Cl)cc1)C(=O)NCc1ccncc1 (configuration not stated) | -34 | 25 | 3 | 45* | nt | 43*
O=C(CNS(=O)(=O)c1cccc(Cl)c1)Nc1ccc(-c2nc3ccccc3s2)cc1 | -80 | -81 | -127 | -319 | 7 | -229
CCc1ccc(/C=C2/SC(=S)N(CCC(=O)Nc3cccc(C(=O)O)c3)C2=O)cc1 | 1 | 30 | -9 | 50* | -1 | 59*
CC[n+]1c(/C=C/Nc2ccccc2)oc2ccc(OC)cc21 | 12 | 25 | 46 | -12 | 18 | nt
Cc1nn(C)c(C)c1NC(=O)COc1ccc(Cl)cc1Br | -12 | 14 | 10 | -17 | 4 | nt
COc1ccc(CCNS(=O)(=O)c2cc3c4c(c2)CCN4C(=O)CC3)cc1 | -9 | 5 | -8 | -1 | 1 | nt
